In PubChem BioAssay AID1159580 (chemical genetic matrix, 2015):
Where “and” joins values, the source holds several entries; their conditions need not be identical. Equal entries are not always repeated. Screen size: about 5,500 compounds; about 2,000 (36%) were called active. About 18% were inconclusive and are not listed. Cut-off read from the data, not from the text of the source: active = normalized growth mostly below about 0.91 (no sharp cut-off); inconclusive = no clear call, values can overlap the other calls; inactive = mostly above about 0.92. This is one part of the list.

Assay: chemical genetic growth profiling, strain panel (AID 1159580);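 note: tested at 20 µM; growth read once vehicle control cultures reached saturation at 30 °C; 1 = growth at the plate median or of vehicle wells; lower values mean less growth of the strain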
Settings: S. cerevisiae deletion strains, growth OD

Measured: normalized growth

Cc1cc(O)c2c(c1)C(=O)c1cccc(O)c1C2=O
inactive: locus YAL013W, strain DEP1, stronger effect = lower value 0.971 | locus YAL021C, strain ccr4, stronger effect = lower value 0.991 | locus YAL026C, strain drs2, stronger effect = lower value 0.974 | locus YAL030W, strain snc1, stronger effect = lower value 1 | locus YBL061C, strain skt5, stronger effect = lower value 0.999 | locus YBR009C, strain hhf1, stronger effect = lower value 0.98 | locus YBR021W, strain FUR4, stronger effect = lower value 1.05 | locus YBR023C, strain chs3, stronger effect = lower value 1.01 | locus YBR171W, strain sec66, stronger effect = lower value 0.996 | locus YBR229C, strain ROT2, stronger effect = lower value 0.996 | locus YBR231C, strain swc5, stronger effect = lower value 0.967 | locus YBR279W, strain paf1, stronger effect = lower value 1 | locus YCL011C, strain gbp2, stronger effect = lower value 1 | locus YCL016C, strain dcc1, stronger effect = lower value 1 | locus YCL029C, strain bik1, stronger effect = lower value 0.992 | locus YCL061C, strain MRC1, stronger effect = lower value 1 | locus YCL069W, strain vba3, stronger effect = lower value 1 | locus YCR088W, strain abp1, stronger effect = lower value 1 | locus YDL005C, strain med2, stronger effect = lower value 1.01 | locus YDL035C, strain GPR1, stronger effect = lower value 0.975 | locus YDL040C, strain nat1, stronger effect = lower value 0.985 | locus YDL074C, strain BRE1, stronger effect = lower value 0.935 | locus YDL101C, strain DUN1, stronger effect = lower value 0.997 | locus YDL185W, strain tfp1, stronger effect = lower value 0.987 | locus YDL192W, strain arf1, stronger effect = lower value 0.967 | locus YDR001C, strain nth1, stronger effect = lower value 0.998 | locus YDR069C, strain doa4, stronger effect = lower value 0.99 | locus YDR101C, strain arx1, stronger effect = lower value 0.975 | locus YDR159W, strain sac3, stronger effect = lower value 1 | locus YDR162C, strain NBP2, stronger effect = lower value 0.969 | locus YDR297W, strain sur2, stronger effect = lower value 0.999 | locus YDR318W, strain mcm21, stronger effect = lower value 0.989 | locus YDR334W, strain swr1, stronger effect = lower value 0.993 | locus YDR335W, strain msn5, stronger effect = lower value 0.989 | locus YDR388W, stronger effect = lower value 0.994 | locus YDR392W, strain spt3, stronger effect = lower value 0.82 | locus YDR502C, strain sam2, stronger effect = lower value 1.01 | locus YEL003W, strain gim4, stronger effect = lower value 0.988 | locus YEL037C, strain rad23, stronger effect = lower value 0.982 | locus YEL061C, strain CIN8 (second series), stronger effect = lower value 0.99 | locus YEL061C, strain CIN8, stronger effect = lower value 0.993 | locus YER015W, strain faa2, stronger effect = lower value 1.01 | locus YER016W, strain bim1, stronger effect = lower value 1 | locus YER110C, stronger effect = lower value 1 | locus YER111C, strain swi4, stronger effect = lower value 1 | locus YER155C, strain BEM2 (second series), stronger effect = lower value 0.985 | locus YER155C, strain BEM2, stronger effect = lower value 1.01 | locus YER167W, strain BCK2, stronger effect = lower value 0.995 | locus YFR010W, strain ubp6, stronger effect = lower value 0.971 | locus YGL078C, strain dbp3, stronger effect = lower value 1.02 | locus YGL086W, strain mad1, stronger effect = lower value 0.965 | locus YGL167C, strain pmr1, stronger effect = lower value 0.987 | locus YGL173C, strain kem1, stronger effect = lower value 1 | locus YGL227W, strain vid30, stronger effect = lower value 1.01 | locus YGL240W, strain doc1, stronger effect = lower value 0.963 | locus YGL248W, strain PDE1, stronger effect = lower value 0.981 | locus YGL253W, strain hxk2, stronger effect = lower value 0.985 | locus YGR078C, strain PAC10, stronger effect = lower value 0.964 | locus YGR135W, strain pre9, stronger effect = lower value 1.01 | locus YGR252W, strain gcn5, stronger effect = lower value 1.03 | locus YHR013C, strain ard1, stronger effect = lower value 1 | locus YHR027C, strain rpn1, stronger effect = lower value 0.998 | locus YHR030C, strain SLT2, stronger effect = lower value 0.981 and 1.02 | locus YHR079C, strain IRE1 (second series), stronger effect = lower value 0.995 | locus YHR079C, strain IRE1, stronger effect = lower value 1.06 | locus YHR094C, strain hxt1, stronger effect = lower value 1.01 | locus YHR129C, strain ARP1, stronger effect = lower value 1 | locus YHR142W, strain chs7, stronger effect = lower value 0.964 | locus YHR200W, strain rpn10, stronger effect = lower value 0.994 | locus YIL066C, strain RNR3, stronger effect = lower value 0.991 | locus YIL073C, strain SPO22, stronger effect = lower value 0.935 | locus YIL125W, strain kgd1, stronger effect = lower value 1 | locus YIR030C, strain dcg1, stronger effect = lower value 1.01 | locus YJL092W, strain hpr5, stronger effect = lower value 1.01 | locus YJL095W, strain BCK1 (second series), stronger effect = lower value 0.999 | locus YJL095W, strain BCK1, stronger effect = lower value 0.914 and 1.05 | locus YJL115W, strain asf1, stronger effect = lower value 0.996 | locus YJL129C, strain trk1, stronger effect = lower value 1.01 | locus YJL134W, strain LCB3, stronger effect = lower value 1 | locus YJL154C, strain vps35, stronger effect = lower value 0.997 | locus YJL164C, strain tpk1, stronger effect = lower value 0.996 | locus YJL166W, strain qcr8, stronger effect = lower value 0.983 | locus YJL168C, strain set2, stronger effect = lower value 1 | locus YJL187C, strain SWE1 (second series), stronger effect = lower value 0.954 | locus YJL187C, strain SWE1, stronger effect = lower value 0.995 | locus YJR043C, strain POL32, stronger effect = lower value 0.977 | locus YJR066W, strain TOR1, stronger effect = lower value 0.979 | locus YKL009W, strain mrt4, stronger effect = lower value 1.02 | locus YKL068W, stronger effect = lower value 1.02 | locus YKL085W, strain MDH1 (second series), stronger effect = lower value 1.01 | locus YKL085W, strain MDH1, stronger effect = lower value 1.01 | locus YKL160W, strain elf1, stronger effect = lower value 0.995 | locus YKL190W, strain CNB1, stronger effect = lower value 0.991 | locus YKR001C, strain vps1, stronger effect = lower value 0.928 | locus YKR026C, strain gcn3, stronger effect = lower value 1.02 | locus YKR091W, strain srl3, stronger effect = lower value 1 | locus YLL001W, strain dnm1, stronger effect = lower value 1.01 | locus YLL026W, stronger effect = lower value 1 | locus YLL041C, strain sdh2, stronger effect = lower value 1.01 | locus YLR027C, strain aat2, stronger effect = lower value 1.01 | locus YLR039C, strain RIC1, stronger effect = lower value 0.818 | locus YLR058C, strain SHM2, stronger effect = lower value 0.972 | locus YLR102C, strain apc9, stronger effect = lower value 1.01 | locus YLR113W, strain HOG1, stronger effect = lower value 1.07 | locus YLR221C, strain rsa3, stronger effect = lower value 1.01 | locus YLR258W, strain gsy2, stronger effect = lower value 0.991 | locus YLR268W, strain sec22, stronger effect = lower value 0.933 | locus YLR320W, strain mms22, stronger effect = lower value 0.949 | locus YLR330W, strain CHS5, stronger effect = lower value 0.986 | locus YLR342W, strain FKS1 (second series), stronger effect = lower value 0.984 | locus YLR342W, strain FKS1, stronger effect = lower value 1.01 | locus YLR357W, strain rsc2, stronger effect = lower value 1.03 | locus YLR370C, strain arc18, stronger effect = lower value 1.02 | locus YLR371W, strain rom2, stronger effect = lower value 0.963 | locus YLR384C, strain iki3, stronger effect = lower value 0.998 | locus YLR418C, strain cdc73, stronger effect = lower value 0.936 | locus YML016C, strain PPZ1, stronger effect = lower value 0.997 | locus YML032C, strain rad52, stronger effect = lower value 0.935 | locus YML120C, strain ndi1, stronger effect = lower value 0.998 | locus YML124C, strain tub3, stronger effect = lower value 1.01 | locus YMR058W, strain fet3, stronger effect = lower value 0.98 | locus YMR078C, strain ctf18, stronger effect = lower value 0.988 | locus YMR125W, strain sto1, stronger effect = lower value 1.05 | locus YMR129W, stronger effect = lower value 0.999 | locus YMR205C, strain PFK2, stronger effect = lower value 1.03 | locus YMR223W, strain ubp8, stronger effect = lower value 0.968 | locus YMR231W, strain pep5, stronger effect = lower value 0.999 | locus YMR263W, strain SAP30, stronger effect = lower value 0.982 | locus YMR307W, strain GAS1, stronger effect = lower value 0.883 | locus YNL067W, strain RPL9B, stronger effect = lower value 0.99 | locus YNL071W, strain lat1, stronger effect = lower value 0.996 | locus YNL183C, strain NPR1, stronger effect = lower value 0.974 | locus YNL209W, strain ssb2, stronger effect = lower value 0.988 | locus YNL233W, strain BNI4, stronger effect = lower value 0.966 | locus YNL248C, strain rpa49, stronger effect = lower value 0.948 | locus YNL250W, strain rad50, stronger effect = lower value 1.04 | locus YNL271C, strain bni1, stronger effect = lower value 1 | locus YNL298W, strain CLA4, stronger effect = lower value 1.02 | locus YNL307C, strain MCK1, stronger effect = lower value 1.01 | locus YNL322C, strain KRE1 (second series), stronger effect = lower value 1.02 | locus YNR049C, strain mso1, stronger effect = lower value 1.01 | locus YNR052C, strain pop2, stronger effect = lower value 0.961 | locus YOL012C, strain htz1 1.1 | locus YOL147C, strain pex11, stronger effect = lower value 0.994 | locus YOR001W, strain rrp6, stronger effect = lower value 0.983 | locus YOR061W, strain CKA2, stronger effect = lower value 1 | locus YOR069W, strain VPS5, stronger effect = lower value 0.999 | locus YOR070C, strain gyp1, stronger effect = lower value 1.02 | locus YOR080W, strain dia2, stronger effect = lower value 0.996 | locus YOR083W, strain WHI5, stronger effect = lower value 0.999 | locus YOR106W, strain vam3, stronger effect = lower value 0.965 | locus YOR136W, strain idh2, stronger effect = lower value 1.01 | locus YOR144C, strain elg1, stronger effect = lower value 0.998 | locus YOR184W, strain ser1, stronger effect = lower value 0.946 | locus YOR231W, strain MKK1, stronger effect = lower value 1.09 | locus YOR265W, strain rbl2, stronger effect = lower value 0.996 | locus YOR290C, strain snf2, stronger effect = lower value 0.967 | locus YOR316C, strain cot1, stronger effect = lower value 1.02 | locus YPL078C, strain atp4, stronger effect = lower value 0.96 | locus YPL106C, strain sse1, stronger effect = lower value 0.974 | locus YPL240C, strain hsp82, stronger effect = lower value 1 | locus YPL256C, strain CLN2, stronger effect = lower value 1.09 | locus YPR119W, strain clb2, stronger effect = lower value 1 | locus YPR141C, strain kar3, stronger effect = lower value 1.03 | locus YPR163C, strain tif3, stronger effect = lower value 1 | locus YPR167C, strain met16, stronger effect = lower value 0.998 | strain wtn01, stronger effect = lower value 0.97
active: locus YDR137W, strain rgp1, stronger effect = lower value 0.791 | locus YDR195W, strain ref2 1.18 [resistant] | locus YLR262C, strain YPT6 (second series), stronger effect = lower value 0.857 | locus YOR270C, strain vph1, stronger effect = lower value 0.772 | locus YPL051W, strain arl3, stronger effect = lower value 0.891
